This is an account of results in paper PMC7862700, “An all-to-all approach to the identification of sequence-specific readers for epigenetic DNA modifications on cytosine”.

Holding throughout (test): DAPPL (digital affinity profiling via proximity ligation, sequencing); 10 mM Tris-HCl pH 7.5, 50 mM NaCl, 1 mM DTT, 4% glycerol, room temperature, 30 min; GST-TFs on glutathione beads, 16-mer random dsDNA library, 0.1% formaldehyde crosslink after washing; high values mean tight binding
Common to all, as to settings: protein: recombinant; tags: N-terminal GST; dsDNA, one strand shown

In one experiment the target is T1, FLI1 (Homo sapiens, UniProt Q01543 1-452).
T1 sequence: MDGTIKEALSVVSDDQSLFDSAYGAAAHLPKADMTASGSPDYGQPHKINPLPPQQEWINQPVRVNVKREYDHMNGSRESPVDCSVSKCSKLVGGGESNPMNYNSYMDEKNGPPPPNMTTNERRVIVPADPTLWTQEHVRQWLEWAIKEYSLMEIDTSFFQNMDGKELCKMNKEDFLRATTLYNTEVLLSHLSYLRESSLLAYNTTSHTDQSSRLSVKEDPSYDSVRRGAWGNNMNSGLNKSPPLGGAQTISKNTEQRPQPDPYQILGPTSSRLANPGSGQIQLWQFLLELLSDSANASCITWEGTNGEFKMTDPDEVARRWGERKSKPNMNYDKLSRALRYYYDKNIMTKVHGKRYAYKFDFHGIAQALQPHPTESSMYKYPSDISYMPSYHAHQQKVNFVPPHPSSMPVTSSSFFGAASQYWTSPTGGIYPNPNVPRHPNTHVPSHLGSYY
The method in brief:
(§1)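 GST fusions of human transcription factors were expressed in yeast and captured with glutathione beads. Once given DNA barcodes and pooled alongside a tag-only sample, they were incubated for 30 min at room temperature with 200 nmole of a random double-stranded 16-mer DNA library in Tris/NaCl/DTT/glycerol buffer, then washed, crosslinked (0.1% formaldehyde), proximity-ligated, PCR-amplified and sequenced on an Illumina NextSeq500. The binding signal of each hexamer is its read frequency for a factor divided by its frequency for the tag-only sample.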

A further experiment concerns the target T2, ELK1 (Homo sapiens, UniProt P19419 1-428).
T2 sequence: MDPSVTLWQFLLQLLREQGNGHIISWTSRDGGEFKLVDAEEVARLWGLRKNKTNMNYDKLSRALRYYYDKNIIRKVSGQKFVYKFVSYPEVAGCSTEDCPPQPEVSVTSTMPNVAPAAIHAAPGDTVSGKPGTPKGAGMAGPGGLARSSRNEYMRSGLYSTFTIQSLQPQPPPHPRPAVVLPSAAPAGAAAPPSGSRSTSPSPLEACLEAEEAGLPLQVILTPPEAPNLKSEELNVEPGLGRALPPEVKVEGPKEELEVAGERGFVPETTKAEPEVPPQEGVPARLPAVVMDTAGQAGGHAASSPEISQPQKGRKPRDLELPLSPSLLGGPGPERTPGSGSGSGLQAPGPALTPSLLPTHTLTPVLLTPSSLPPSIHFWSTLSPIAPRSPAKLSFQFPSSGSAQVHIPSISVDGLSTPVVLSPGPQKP
The method in brief: as §1

The next experiment deals with T3, GABPA (Homo sapiens, UniProt Q06546 1-454).
T3 sequence: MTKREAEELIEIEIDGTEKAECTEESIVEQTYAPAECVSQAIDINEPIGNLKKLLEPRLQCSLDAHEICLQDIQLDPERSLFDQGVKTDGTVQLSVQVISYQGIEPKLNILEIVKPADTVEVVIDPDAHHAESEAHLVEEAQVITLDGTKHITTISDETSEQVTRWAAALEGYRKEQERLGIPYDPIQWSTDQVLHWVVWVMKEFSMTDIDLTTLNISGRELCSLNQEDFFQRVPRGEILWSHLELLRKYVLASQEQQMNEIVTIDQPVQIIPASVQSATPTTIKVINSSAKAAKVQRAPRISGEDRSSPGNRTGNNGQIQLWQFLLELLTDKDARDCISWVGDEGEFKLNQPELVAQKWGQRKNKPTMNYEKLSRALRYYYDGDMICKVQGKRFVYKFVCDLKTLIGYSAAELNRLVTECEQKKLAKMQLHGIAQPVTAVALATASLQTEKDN
The method in brief:
as §1

The next experiment addresses T4, ERG (Homo sapiens, UniProt P11308 1-479).
T4 sequence: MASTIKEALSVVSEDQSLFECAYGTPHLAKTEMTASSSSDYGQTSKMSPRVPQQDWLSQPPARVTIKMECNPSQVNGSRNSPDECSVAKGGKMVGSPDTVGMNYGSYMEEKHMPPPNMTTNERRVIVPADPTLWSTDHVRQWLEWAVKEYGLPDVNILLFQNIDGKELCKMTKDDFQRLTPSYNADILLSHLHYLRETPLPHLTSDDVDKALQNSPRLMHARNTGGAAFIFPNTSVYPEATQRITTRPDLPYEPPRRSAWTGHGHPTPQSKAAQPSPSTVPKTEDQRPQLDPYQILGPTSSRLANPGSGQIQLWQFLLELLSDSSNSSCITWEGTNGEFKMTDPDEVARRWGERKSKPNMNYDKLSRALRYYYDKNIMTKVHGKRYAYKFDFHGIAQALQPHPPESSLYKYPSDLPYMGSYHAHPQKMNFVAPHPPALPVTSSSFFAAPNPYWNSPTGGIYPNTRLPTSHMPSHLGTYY
The method in brief: as §1

A further experiment has as its target ELF1 (Homo sapiens, UniProt P32519 1-619). The method in brief:
as §1

The target in another experiment is T5, EHF (Homo sapiens, UniProt Q9NZC4 1-300).
T5 sequence: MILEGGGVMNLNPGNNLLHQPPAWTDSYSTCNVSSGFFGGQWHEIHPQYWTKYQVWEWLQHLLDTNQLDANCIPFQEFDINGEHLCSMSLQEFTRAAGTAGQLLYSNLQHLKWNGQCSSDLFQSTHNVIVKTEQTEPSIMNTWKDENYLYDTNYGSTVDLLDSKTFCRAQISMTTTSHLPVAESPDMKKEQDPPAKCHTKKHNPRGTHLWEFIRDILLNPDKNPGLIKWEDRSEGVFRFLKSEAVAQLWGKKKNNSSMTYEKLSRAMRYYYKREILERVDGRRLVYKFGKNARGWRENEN
The method in brief: as §1

In the next experiment the target is SPI1 (Homo sapiens, UniProt P17947 1-270). An outline of the steps:
as §1

A further experiment deals with SPIB (Homo sapiens, UniProt Q01892 1-262). The method in brief:
as §1

The next experiment concerns the target T6, ELK3 (Homo sapiens, UniProt P41970 1-407).
T6 sequence: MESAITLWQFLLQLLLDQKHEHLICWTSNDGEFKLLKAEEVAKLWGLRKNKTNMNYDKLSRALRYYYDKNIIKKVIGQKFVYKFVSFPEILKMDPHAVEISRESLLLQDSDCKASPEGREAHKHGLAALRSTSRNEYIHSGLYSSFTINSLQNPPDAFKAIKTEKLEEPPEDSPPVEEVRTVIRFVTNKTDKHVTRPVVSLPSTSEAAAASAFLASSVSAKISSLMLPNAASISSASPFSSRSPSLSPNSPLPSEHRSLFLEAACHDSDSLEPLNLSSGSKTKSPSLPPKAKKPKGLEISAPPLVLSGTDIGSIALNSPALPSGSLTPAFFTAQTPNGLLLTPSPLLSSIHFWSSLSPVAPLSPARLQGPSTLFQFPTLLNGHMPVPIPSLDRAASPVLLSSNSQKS
An outline of the steps: as §1

A further experiment concerns the target T7, FEV (Homo sapiens, UniProt Q99581 1-238).
T7 sequence: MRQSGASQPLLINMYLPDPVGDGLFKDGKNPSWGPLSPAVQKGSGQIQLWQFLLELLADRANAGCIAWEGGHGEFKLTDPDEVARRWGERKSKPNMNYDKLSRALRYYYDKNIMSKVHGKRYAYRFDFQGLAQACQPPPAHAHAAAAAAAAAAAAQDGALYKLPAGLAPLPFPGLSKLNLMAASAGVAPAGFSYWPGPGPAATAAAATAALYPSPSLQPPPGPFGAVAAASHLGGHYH
An outline of the steps: as §1

The target in another experiment is ETV5 (Homo sapiens, UniProt P41161 1-510). The method in brief:
as §1

For a further experiment, the target named is T8, SPIC (Homo sapiens, UniProt Q8N5J4 1-248).
T8 sequence: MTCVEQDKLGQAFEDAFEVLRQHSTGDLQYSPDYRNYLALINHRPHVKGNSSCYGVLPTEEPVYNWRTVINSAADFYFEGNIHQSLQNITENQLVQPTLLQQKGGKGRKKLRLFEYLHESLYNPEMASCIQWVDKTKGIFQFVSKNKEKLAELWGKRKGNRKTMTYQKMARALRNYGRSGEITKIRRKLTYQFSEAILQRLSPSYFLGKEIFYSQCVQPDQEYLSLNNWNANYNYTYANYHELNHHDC
The method in brief:
as §1

The target in another experiment is ELF4 (Homo sapiens, UniProt Q99607 1-663). An outline of the steps:
as §1

For the next experiment, the target named is T9, ELK4 (Homo sapiens, UniProt P28324-2 1-405).
T9 sequence: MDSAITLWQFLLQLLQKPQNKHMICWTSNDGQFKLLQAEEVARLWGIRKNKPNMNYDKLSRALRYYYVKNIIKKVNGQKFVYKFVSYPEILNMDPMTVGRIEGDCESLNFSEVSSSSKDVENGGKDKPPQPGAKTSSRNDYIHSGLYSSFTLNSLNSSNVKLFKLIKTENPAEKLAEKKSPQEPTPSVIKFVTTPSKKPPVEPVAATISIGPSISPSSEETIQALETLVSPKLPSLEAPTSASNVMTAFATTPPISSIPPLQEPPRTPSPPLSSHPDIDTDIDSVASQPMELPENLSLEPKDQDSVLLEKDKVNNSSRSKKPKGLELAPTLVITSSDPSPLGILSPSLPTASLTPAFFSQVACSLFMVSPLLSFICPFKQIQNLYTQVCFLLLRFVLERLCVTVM
The method in brief: as §1

The target of another experiment is T10, ETV2 (Homo sapiens, UniProt O00321 1-342).
T10 sequence: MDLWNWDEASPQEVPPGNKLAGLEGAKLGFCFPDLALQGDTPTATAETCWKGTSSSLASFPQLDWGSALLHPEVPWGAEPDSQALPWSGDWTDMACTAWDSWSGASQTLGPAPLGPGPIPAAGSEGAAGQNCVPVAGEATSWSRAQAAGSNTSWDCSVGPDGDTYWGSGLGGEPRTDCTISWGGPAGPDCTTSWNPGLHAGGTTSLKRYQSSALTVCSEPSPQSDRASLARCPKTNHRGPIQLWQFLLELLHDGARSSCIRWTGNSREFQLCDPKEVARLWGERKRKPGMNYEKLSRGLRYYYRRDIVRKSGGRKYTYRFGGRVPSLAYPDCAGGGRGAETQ
An outline of the steps:
as §1

In the next experiment the target is T11, ELF3 (Homo sapiens, UniProt P78545 1-371).
T11 sequence: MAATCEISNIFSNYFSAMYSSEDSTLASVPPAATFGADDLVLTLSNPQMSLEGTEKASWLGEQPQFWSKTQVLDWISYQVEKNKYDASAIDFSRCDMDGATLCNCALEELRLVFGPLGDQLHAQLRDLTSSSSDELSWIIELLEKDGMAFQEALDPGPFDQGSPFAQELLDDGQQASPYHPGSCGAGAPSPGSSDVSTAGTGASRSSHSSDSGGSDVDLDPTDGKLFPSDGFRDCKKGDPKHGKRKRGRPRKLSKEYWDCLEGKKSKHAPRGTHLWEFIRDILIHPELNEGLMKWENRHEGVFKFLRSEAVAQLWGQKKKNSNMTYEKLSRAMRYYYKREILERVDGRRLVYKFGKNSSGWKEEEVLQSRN
An outline of the steps:
as §1

Another experiment has as its target ETV1 (Homo sapiens, UniProt P50549 1-477). The method in brief: as §1

Sequence of ETV5 (P41161 whole entry): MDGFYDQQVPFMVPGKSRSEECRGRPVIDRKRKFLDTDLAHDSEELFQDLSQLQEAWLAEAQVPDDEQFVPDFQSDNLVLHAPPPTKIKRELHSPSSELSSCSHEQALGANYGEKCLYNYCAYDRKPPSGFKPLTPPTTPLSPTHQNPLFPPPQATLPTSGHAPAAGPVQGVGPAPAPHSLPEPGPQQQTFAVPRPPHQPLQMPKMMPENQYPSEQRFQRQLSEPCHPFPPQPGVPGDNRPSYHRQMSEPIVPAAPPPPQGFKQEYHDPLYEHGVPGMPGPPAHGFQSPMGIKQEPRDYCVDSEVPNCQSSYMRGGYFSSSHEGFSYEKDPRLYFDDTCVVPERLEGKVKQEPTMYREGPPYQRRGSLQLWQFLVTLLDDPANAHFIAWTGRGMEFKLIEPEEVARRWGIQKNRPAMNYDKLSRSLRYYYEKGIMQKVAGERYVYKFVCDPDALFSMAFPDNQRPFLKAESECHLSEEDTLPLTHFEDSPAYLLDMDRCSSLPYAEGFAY
Sequence of ELF4 (Q99607 whole entry): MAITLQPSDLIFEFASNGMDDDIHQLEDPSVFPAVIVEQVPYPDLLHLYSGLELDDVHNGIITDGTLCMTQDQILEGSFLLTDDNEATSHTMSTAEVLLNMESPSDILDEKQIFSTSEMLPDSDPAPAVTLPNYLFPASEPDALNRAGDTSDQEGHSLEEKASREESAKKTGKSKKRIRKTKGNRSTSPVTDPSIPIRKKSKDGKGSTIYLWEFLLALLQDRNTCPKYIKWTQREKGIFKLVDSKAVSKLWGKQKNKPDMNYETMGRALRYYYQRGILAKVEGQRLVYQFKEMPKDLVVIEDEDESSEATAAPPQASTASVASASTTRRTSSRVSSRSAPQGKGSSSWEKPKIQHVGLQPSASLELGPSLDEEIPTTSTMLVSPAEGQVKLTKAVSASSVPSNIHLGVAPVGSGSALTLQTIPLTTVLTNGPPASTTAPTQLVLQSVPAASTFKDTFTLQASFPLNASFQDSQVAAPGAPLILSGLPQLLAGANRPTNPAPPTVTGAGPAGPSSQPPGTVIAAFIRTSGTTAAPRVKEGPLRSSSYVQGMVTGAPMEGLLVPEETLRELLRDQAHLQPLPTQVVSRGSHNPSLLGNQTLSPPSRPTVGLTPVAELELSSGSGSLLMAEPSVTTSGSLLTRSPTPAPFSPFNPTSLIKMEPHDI
Sequence of ETV1 (P50549 whole entry): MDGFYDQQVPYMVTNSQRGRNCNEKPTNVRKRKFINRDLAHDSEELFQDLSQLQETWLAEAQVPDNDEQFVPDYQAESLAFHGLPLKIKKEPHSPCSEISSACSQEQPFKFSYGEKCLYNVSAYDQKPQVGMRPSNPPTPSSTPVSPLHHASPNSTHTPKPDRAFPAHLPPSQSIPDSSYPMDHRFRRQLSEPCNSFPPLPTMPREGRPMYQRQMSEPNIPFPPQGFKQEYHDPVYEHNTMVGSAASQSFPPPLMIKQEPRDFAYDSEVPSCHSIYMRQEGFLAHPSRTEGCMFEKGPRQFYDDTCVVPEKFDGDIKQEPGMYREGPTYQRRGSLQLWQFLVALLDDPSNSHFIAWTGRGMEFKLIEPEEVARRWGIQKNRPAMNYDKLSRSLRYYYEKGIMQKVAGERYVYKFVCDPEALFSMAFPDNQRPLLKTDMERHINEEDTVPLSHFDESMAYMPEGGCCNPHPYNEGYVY
Sequence of ELF1 (P32519 whole entry): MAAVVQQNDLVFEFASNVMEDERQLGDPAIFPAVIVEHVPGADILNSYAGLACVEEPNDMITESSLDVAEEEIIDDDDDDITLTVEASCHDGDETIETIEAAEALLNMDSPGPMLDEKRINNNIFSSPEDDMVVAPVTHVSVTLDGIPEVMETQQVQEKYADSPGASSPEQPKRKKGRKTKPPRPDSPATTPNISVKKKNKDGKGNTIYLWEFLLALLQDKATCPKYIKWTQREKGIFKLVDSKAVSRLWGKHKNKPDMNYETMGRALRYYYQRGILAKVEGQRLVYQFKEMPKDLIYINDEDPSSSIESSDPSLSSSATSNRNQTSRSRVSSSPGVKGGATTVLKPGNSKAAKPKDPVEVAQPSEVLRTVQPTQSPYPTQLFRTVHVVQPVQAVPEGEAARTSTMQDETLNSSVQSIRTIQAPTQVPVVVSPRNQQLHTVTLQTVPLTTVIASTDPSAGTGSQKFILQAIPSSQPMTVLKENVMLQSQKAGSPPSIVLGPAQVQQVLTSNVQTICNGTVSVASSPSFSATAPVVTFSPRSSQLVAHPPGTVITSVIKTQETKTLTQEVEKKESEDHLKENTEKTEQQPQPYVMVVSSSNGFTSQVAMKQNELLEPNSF
Sequence of SPIB (Q01892 whole entry): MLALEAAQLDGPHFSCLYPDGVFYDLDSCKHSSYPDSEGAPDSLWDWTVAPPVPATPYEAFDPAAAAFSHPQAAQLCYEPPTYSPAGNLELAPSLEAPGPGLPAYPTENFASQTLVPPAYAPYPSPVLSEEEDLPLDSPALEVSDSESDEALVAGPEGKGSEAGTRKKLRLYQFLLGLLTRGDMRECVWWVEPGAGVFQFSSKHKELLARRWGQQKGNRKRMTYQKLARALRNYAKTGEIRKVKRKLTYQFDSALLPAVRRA

Consider TGTGCC, for which the binding signal with FLI1 was 1.17 fold enrichment (6-mer frequency, TF over GST control); in the experiment with ELK1, 1.2 fold enrichment (6-mer frequency, TF over GST control); with GABPA it was 1.07 fold enrichment (6-mer frequency, TF over GST control); with ERG, 1.17 fold enrichment (6-mer frequency, TF over GST control); with ELF1, 1.21 fold enrichment (6-mer frequency, TF over GST control); in the experiment with EHF, 1.02 fold enrichment (6-mer frequency, TF over GST control). Moreover, the binding signal was 1.06 fold enrichment (6-mer frequency, TF over GST control) with SPI1; 1.04 fold enrichment (6-mer frequency, TF over GST control) with SPIB; 1.3 fold enrichment (6-mer frequency, TF over GST control) in the experiment with ELK3; 1.2 fold enrichment (6-mer frequency, TF over GST control) in the experiment with FEV; 1.21 fold enrichment (6-mer frequency, TF over GST control) with ETV5; 1.12 fold enrichment (6-mer frequency, TF over GST control) in the experiment with SPIC. Also, the binding signal was 1.17 fold enrichment (6-mer frequency, TF over GST control) with ELF4; 1.32 fold enrichment (6-mer frequency, TF over GST control) with ELK4; 1.23 fold enrichment (6-mer frequency, TF over GST control) with ETV2; 1.03 fold enrichment (6-mer frequency, TF over GST control) with ELF3; 1.05 fold enrichment (6-mer frequency, TF over GST control) with ETV1.

Turning to CAACAT, the binding signal in the experiment with FLI1 is 1.18 fold enrichment (6-mer frequency, TF over GST control); with ELK1 it was 1.21 fold enrichment (6-mer frequency, TF over GST control); with GABPA it was 1.22 fold enrichment (6-mer frequency, TF over GST control); with ERG, 1.2 fold enrichment (6-mer frequency, TF over GST control); with ELF1 it was 1.2 fold enrichment (6-mer frequency, TF over GST control); with EHF, 1.23 fold enrichment (6-mer frequency, TF over GST control). In addition, the binding signal with SPI1 is 1.06 fold enrichment (6-mer frequency, TF over GST control); in the experiment with SPIB it was 1.14 fold enrichment (6-mer frequency, TF over GST control); with ELK3 it was 1.14 fold enrichment (6-mer frequency, TF over GST control); with FEV, 1.21 fold enrichment (6-mer frequency, TF over GST control); with ETV5, 1.21 fold enrichment (6-mer frequency, TF over GST control); with SPIC it was 1.05 fold enrichment (6-mer frequency, TF over GST control). Further, the binding signal in the experiment with ELF4 was 1.19 fold enrichment (6-mer frequency, TF over GST control); with ELK4 it was 1.23 fold enrichment (6-mer frequency, TF over GST control); in the experiment with ETV2, 1.19 fold enrichment (6-mer frequency, TF over GST control); in the experiment with ELF3 it was 1.2 fold enrichment (6-mer frequency, TF over GST control); with ETV1 it was 1.13 fold enrichment (6-mer frequency, TF over GST control).
